Screening results from PubChem BioAssay.
An excerpt weighted towards active compounds, which were near 4.7% of everything screened.
SKKanGAS inh: S. pyogenes SKKanGAS growth inhibitors in kanamycin, primary screen, streptokinase expression inhibitor project, SKKanGAS strain, BacTiter-Glo luminescence. 6 h. inhibition, % at 7.5 µM. actives 1.3% (n = 300,000);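 active = mean replicate score, as percent of positive control median, at least 50; inconclusive = mean below 50 but one replicate at or above 50; inactive = mean and every replicate below 50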;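 also: strain carries kanamycin resistance gene driven by streptokinase promoter and grows in 40 µg/ml kanamycin; loss of luminescence reflects streptokinase promoter inhibition or plain growth inhibition; 0% = median of DMSO wells and 100% = positive control at its reference dose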
Calb FLC: C. albicans growth inhibition with fluconazole, primary screen, CaCi-2 strain, Alamar Blue fluorescence. AID 1979, 2009. actives 0.57% (n = 300,000). C. albicans CaCi-2 (fluconazole-resistant clinical isolate) + fluconazole, 48 h. growth inhibition, % (test concentration not listed);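 active = growth inhibition above about 58% in most replicates, limit read from the data, passing the limit was not always enough; inconclusive = exactly half the replicates above a set limit; inactive = most replicates below a set limit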;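 also: all wells also contain fluconazole at 8 µg/ml as a sub-toxic cotreatment; 0% = median of DMSO wells and 100% = median of geldanamycin control wells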
tim23-1 inh: growth inhibitors of tim23-1 mutant yeast, primary screen, luminescence, uHTS; S. cerevisiae tim23-1 growth, BacTiter-Glo luminescence, 24 h; inhibition, % at 20 µM; actives 1.3% (n = 330,000);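 active = growth inhibition of the mutant yeast at or above 50%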;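 also: temperature-sensitive mutant grown at 25 °C; plate controls were DMSO-treated mutant yeast for no effect and medium wells lacking yeast for full effect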
tim10-1 inh: growth inhibitors of tim10-1 mutant yeast, primary screen, luminescence, uHTS; inhibition, % at 20 µM; actives 2.2% (n = 330,000); AID 463190, 2010; S. cerevisiae tim10-1 ts strain growth, BacTiter-Glo, 24 h;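 active = inhibition of at least 40%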;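 also: mutant grown at 25 °C; 0% = DMSO wells with yeast and 100% = wells holding no yeast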
PfHsp90 set2: growth inhibition of PfHsp90-expressing yeast, primary screen, antimalarial PfHsp90 inhibitor project, S. cerevisiae, BacTiter-Glo luminescence, single point, set 2; inhibition, % at 9.4 µM; BacTiter-Glo ATP, 48 h; yeast lacking PDR1 and PDR3 efflux regulators; actives 0.32% (n = 310,000); AID 504621, 2011;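 active = every replicate shows inhibition above about 80%, whatever the replicate mean, limit read from the data; inconclusive = mean inhibition reaches the set limit but some replicate falls short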;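 also: 0% = DMSO neutral controls and 100% = 20 µM radicicol positive controls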
TIM10 inh: growth inhibitors of isogenic TIM10 control yeast, primary screen, counter-screen for tim10-1 yeast inhibitor project, luminescence, uHTS. S. cerevisiae TIM10 strain growth, BacTiter-Glo luminescence, 24 h. inhibition, % at 10 µM. actives 1.4% (n = 330,000). AID 463195, 2010;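 active = inhibition of 40% or more at the single tested concentration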;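 also: wild-type TIM10 isogenic control strain grown at permissive 25 °C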
tim10-1 confirm: growth inhibitors of tim10-1 mutant yeast, confirmation, single concentration, luminescence, S. cerevisiae; shares compounds with tim10-1 inh; actives 56% (n = 7,400); AID 463213, 2010; inhibition, % at 20 µM; S. cerevisiae tim10-1 ts strain growth, BacTiter-Glo, 24 h;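 active = inhibition of yeast growth at or above a set limit in either of two repeat tests at 20 µM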;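 also: tim10-1 mutant grown at permissive 25 °C to find synthetic lethal compounds; 0% = DMSO yeast wells and 100% = medium wells without yeast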
Starred values were filed as active, the others as inactive; u = inconclusive; x = no result given.

SMILES	SKKanGAS inh	Calb FLC	tim23-1 inh	tim10-1 inh	PfHsp90 set2	TIM10 inh	tim10-1 confirm
O=S(=O)(CS(=O)(=O)c1ccccc1)c1ccccc1	x	x	x	x	-26.1	x	x
O=C1C=CCC(/C=C/c2ccccc2)O1 (stereo not given)	2.5	5.2	40.4	54.8*	x	35.4	26.6
CC[n+]1ccccc1/C=C1\Sc2ccc(C)cc2N1C	4.1	61.4	24.1	41.2*	5.7	5.7	12.2
CCOC(=O)C1(Cc2ccc(OC)cc2)CCN(C(=O)c2cc3ccccc3[nH]2)CC1	14.9	21.3	27.1	40.9*	14.8	24.5	29.0
O=C1CCN(Cc2ccccc2)C=C1c1ccc(Br)cc1	x	x	5.3	0.8	-31.7	-0.8	x
COc1cccc(N2CCN(C(=O)c3ccc4nc(N5CCCCC5)sc4c3)CC2)c1	-0.7	-9.3	24.9	39.8	4.7	9.4	x
CC(=O)N1CCOc2ccc(S(=O)(=O)NCC3CCC(C(=O)Nc4ncccc4C)CC3)cc21 (stereo not given)	-1.2	-6.5	11.8	19.3	7.6	-9.3	x
CC(C)CN1C(=O)/C(=C/c2ccco2)NC1=S	-5.6	-3.9	17.7	22.1	-31.2	22.4	x
CCOc1ccc(NS(=O)(=O)c2cc3c4c(c2)C(C)C(=O)N4CCC3)cc1 (stereo not given)	3.0	2.8	-21.1	6.6	12.6	-0.4	x
Nc1ccccc1SCCS(=O)(=O)c1ccc(Cl)cc1	0.3	-13.7	28.1	31.2	9.6	-7.3	x
CCCn1c(NC(=O)c2ccc(Cl)c(S(=O)(=O)N3CCCC3)c2)nc2ccccc21	92.1*	u	25.0	44.3*	47.1	31.6	30.6*
Cn1c(O)c(C2=c3ccccc3=NC2=O)[nH]c1=S	-23.8	6.7	-3.7	8.9	-10.7	2.2	x
COc1cc(CN2CCCCCC2)cc(OC)c1OC	2.9	-3.5	-3.8	-10.4	12.1	1.4	x
COc1cccc(-c2sc3ccc(OC)cc3c2C#CC2(O)CCCCC2)c1	x	x	17.1	14.8	-1.2	13.0	x
CCOC(=O)CC(=O)CSc1nc2c(c(-c3cccs3)c1C#N)CCC2	-10.6	1.7	41.3	42.2*	-3.5	26.3	33.0*
CCOC(=O)c1cnc(Nc2nc3ccccc3o2)nc1CSc1nnc(C)s1	15.9	0.1	11.3	49.5*	-19.4	10.1	16.0
Cc1cccc(C(=O)NC2CCN(CC(=O)Nc3ccccc3Cl)CC2)c1	2.3	13.4	10.4	4.3	2.3	-1.8	x
O=C(Nc1ccc(CN2CCOCC2)cc1)c1ccc(Br)o1	0.3	-3.5	18.8	-5.6	-0.2	7.7	x
Cc1csc(NC(=O)c2ccc3ccccc3n2)n1	59.8*	-0.2	7.6	16.0	-25.6	26.3	x
Fc1ccc(Nc2ncnc3sc4c(c23)CCC4)cc1	3.1	2.8	47.1	42.6*	16.9	21.4	27.6
CCC(C)(C)NC(=S)Nc1ccccc1C	-3.4	-7.1	9.9	-9.5	0.1	0.2	x
Cc1sc(N/N=C/c2ccco2)nc1-c1ccccc1	-10.4	-2.3	23.9	42.7*	-14.3	37.0	19.5
Cc1ccc(CNC(=O)c2ccc(Cn3nc(C)c(Cl)c3C)o2)cc1	3.6	4.4	11.8	54.8*	108.7*	11.6	53.9*
COc1ccc(N(CCN2C(=O)c3ccccc3C2=O)C(=O)c2cccc([N+](=O)[O-])c2)cc1	1.1	15.6	48.6	40.0	-16.1	34.7	35.3*
CC(C)c1ccc(/C=C/C(=O)CCC(=O)O)cc1	-7.0	25.3	33.3	40.5*	-36.0	7.4	24.3
SMILES	SKKanGAS inh	Calb FLC	tim23-1 inh	tim10-1 inh	PfHsp90 set2	TIM10 inh	tim10-1 confirm
O=C(CCCSc1ccccc1)Nc1nc(-c2ccccn2)cs1	105.1*	-15.9	10.6	24.6	-15.1	17.7	x
N#C/C(=C\c1ccc(F)cc1)C(=O)NC1CCS(=O)(=O)C1 (stereo not given)	-0.5	3.2	20.4	23.3	-65.5	20.5	x
CC(CCc1ccccc1)NC(=O)C1CCN(S(=O)(=O)c2ccc(F)cc2)CC1 (stereo not given)	16.1	-7.7	12.9	12.9	-7.0	5.4	x
C#CCOCCOCCOCCNc1nc(N2CCN(C(=O)[C@H](CCCCN)n3cc(C(N)CO)nn3)CC2)nc(N2CCN(C(=O)[C@H](CCCCN)n3cc(C(N)COC(=O)C(F)(F)F)nn3)CC2)n1 (stereo not given in full)	0.1	-4.1	18.8	6.6	x	12.3	x
O=C(NCC(=O)N1CCN(C/C=C/c2ccccc2)CC1)c1ccc(OC(F)F)cc1	x	x	-7.5	-5.8	-15.6	-9.8	x
COc1ccc(OCCN2C(=O)c3cccc(N)c3C2=O)cc1	-1.2	5.5	9.1	3.9	-15.6	16.0	x
O=C(c1cc(COc2cccc3cnccc23)on1)N1CCC(c2ccccc2Cl)C1 (stereo not given)	16.9	4.1	32.2	51.1*	7.5	12.3	2.9
O=C(CN1C(=O)NC2(CCc3ccccc32)C1=O)NCc1cccc(C(F)(F)F)c1 (stereo not given)	x	x	-2.4	-2.0	-22.5	-0.7	x
Cc1cccc(NCC(=O)N/N=C/c2cccc(Br)c2)c1	-4.8	22.8	0.7	-6.0	-1.7	14.8	x
O=C1CN(Cc2ccccc2)C(=NCc2ccco2)S1	-5.5	4.8	33.9	45.2*	5.9	4.3	19.6
Cc1ccc2cc(C)c3nnc(SCC(=O)c4cccs4)n3c2c1C	2.7	-10.0	38.0	40.1*	4.9	15.8	15.1
CC1(C)CC[C@]2(C(=O)O[C@@H]3O[C@H](CO)[C@@H](O)[C@H](O)[C@H]3O)CC[C@]3(C)C(=CCC4[C@@]5(C)CC[C@H](O[C@@H]6O[C@H](C(=O)O)[C@@H](O[C@H]7OC[C@@H](O)[C@@H](O)[C@@H]7O)[C@H](O)[C@H]6O)C(C)(C)C5CC[C@]43C)[C@@H]2C1 (stereo not given in full)	x	x	14.1	5.5	-7.0	-7.0	x
CCN(CC)S(=O)(=O)c1cccc(NC(=O)c2ccc(SC)cc2OC)c1	7.0	20.1	32.1	43.3*	26.8	20.4	37.4*
CC(C)Nc1nc(-c2ccccc2)nc(-n2ccnc2)n1	13.5	7.3	33.6	40.5*	x	28.6	13.8
Fc1cnc(Cl)nc1NC1CCCCC1	2.0	5.6	11.5	20.9	-0.7	11.0	x
Cc1ccccc1C(=O)Nc1ccc(Br)cn1	1.7	-17.0	21.4	-1.0	-8.9	-8.4	x
COc1ccc(C)cc1NC(=O)NCCC1=CCCCC1	-0.6	-27.2	40.7	43.1*	x	37.5	30.8*
